Bioassay records (PubChem BioAssay)
A selection: hits, their analogues and other compounds. The true share with any hit is near 6.3%.
ATXN2 expr inh = inhibitors of ATXN2 expression | HEK-293 ATXN2-luciferase reporter, luminescence, 24 h | Potency, µM (series often up to 57 µM), for inactives: top-dose activity change, negative = inhibition, actives largely listed as inhibitors | AID 1745845 | actives 0.72% (n = 360,000); note: % is set by controls: 0 for no effect and ±100 for the full control effect; nearly all actives have a fitted effect of over 55% in size
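ATXN2-luciferase reporter cells (luciferase flanked by upstream and downstream ATXN2 gene portions) were treated 24 h at 37 °C with compounds at up to 57 uM. SteadyGlo luminescence gave expression; GF-AFC fluorescence gave viability.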
HepG2 tox = HepG2 cytotoxicity, counter-screen for TGF-b inhibitors; HepG2 CAGA-GFP viability, ATP luminescence, 18 h; Potency, µM (top dose mostly 46.1 µM), inactives show top-dose activity change, negative = cytotoxicity, actives largely listed as cytotoxic; actives 0.76% (n = 410,000); AID 588856
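CellTiter-Glo luminescence gave cytotoxicity after 18 hours at 37 degrees C. The cells were HepG2 CAGA-GFP in 1% FBS DMEM, stimulated with 500 pg/mL TGF-beta after compound addition. %Activity was normalised to no-cell wells (complete cell-killing) and DMSO (no toxicity), and curves were fitted and classified.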
RORgamma inh = ROR gamma (mouse) transcription inhibition; Potency, µM (doses to about 53.6 µM), for inactives: at the top dose activity change, negative = inhibition, usual class: inhibitors; actives 5.4% (n = 310,000); AID 2551; Drosophila S2 Gal4-RORgamma UAS-luciferase reporter, 20 h; P51450; note: % is set by controls: 0 for no effect and ±100 for the full control effect; nearly all actives have a fitted effect of over 60% in size
Target sequence (P51450 whole entry, looked up, the tested form may be a part): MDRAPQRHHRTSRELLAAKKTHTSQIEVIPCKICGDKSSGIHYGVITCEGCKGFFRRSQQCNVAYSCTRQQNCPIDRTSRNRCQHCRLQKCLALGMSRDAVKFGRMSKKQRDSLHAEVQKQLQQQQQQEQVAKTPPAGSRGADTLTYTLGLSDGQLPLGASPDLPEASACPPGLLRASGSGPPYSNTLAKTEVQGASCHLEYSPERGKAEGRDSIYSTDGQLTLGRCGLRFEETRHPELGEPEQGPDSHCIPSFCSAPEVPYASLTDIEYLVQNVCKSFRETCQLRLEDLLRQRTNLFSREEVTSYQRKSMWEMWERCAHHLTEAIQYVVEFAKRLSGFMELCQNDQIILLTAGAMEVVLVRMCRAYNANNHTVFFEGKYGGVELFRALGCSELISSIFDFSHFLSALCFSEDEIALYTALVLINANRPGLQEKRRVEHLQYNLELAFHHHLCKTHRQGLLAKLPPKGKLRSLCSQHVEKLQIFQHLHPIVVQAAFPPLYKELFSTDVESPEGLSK
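Read-out: Photinus luciferase luminescence; inhibitors lower reporter signal. Insect Schneider cells with Gal4-ROR gamma fusion under metallothionein promoter, UAS reporter; 700 uM final copper sulfate induction, 20 hr, ambient temperature.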
TGFb inhibitor = TGF-b pathway inhibition | HepG2 CAGA-GFP TGF-b/SMAD3 reporter, GFP fluorescence, 18 h; TGF-beta stimulated, 500 pg/mL final | Potency, µM (highest dose often 46.1 µM), without a hit: at the highest dose activity, negative = inhibition, actives largely listed as inhibitors | actives 1.2% (n = 410,000) | AID 588855; note: % is set by controls: 0 for no effect and ±100 for the full control effect; nearly all actives have a fitted effect of over 65% in size
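Cell-based qHTS in HEPG2 carrying a CAGA-GFP Smad reporter; compounds added before 500 pg/mL final TGF-beta, 18 h incubation at 37 degrees C, GFP fluorescence quantified per cell by imaging cytometry.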
VP16 counter = inhibits Gal4-VP16 luciferase reporter, ROR gamma counter-screen; Potency, µM (top dose mostly 53.6 µM), without a hit: top-dose activity, negative = inhibition, hits mostly inhibitors; Drosophila S2 Gal4-VP16 UAS-luciferase, luminescence, 20 h; actives 3.5% (n = 310,000);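 note: Gal4-VP16 expression switched on by copper sulfate through the metallothionein promoter; % is set by controls: 0 for no effect and ±100 for the full control effect; nearly all actives have a fitted effect of over 50% in size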
ATXN viability = reduces viability in counter-screen for ATXN expression inhibitors; actives 0.49% (n = 400,000); Potency, µM (doses to about 56.7 µM), hits mostly cytotoxic; AID 651635; S2 cells (HEK-293 line with an ATXN2-luciferase reporter) viability, CellTiter-Fluor protease fluorescence, 24 h; note: nearly all actives have a fitted effect of over 40% in size
The depositor's hits bear a star; [ ] = dose if it differs, or a comment. Calls come from the whole dose curve; as a rule, active = well fitted curve in the direction sought with a large enough effect; inconclusive = small, poorly fitted or top-dose-only effect, or another doubt; inactive = no such curve, though single readings can be large; an effect the other way counts as inactive or inconclusive. Potency is the fitted concentration of half-maximal effect.

`O=C(CCc1ccccc1)NC(c1cccs1)c1cc(Cl)c2cccnc2c1O` (configuration not stated) gave ATXN2 expr inh 13µM*, HepG2 tox -1%, RORgamma inh 0.63µM*, TGFb inhibitor inconclusive and VP16 counter 0.79µM*.
`Cc1ccc(NC(=S)N2CCCN(Cc3ccc(F)cc3)C2)c(C)c1` gave ATXN2 expr inh 0%, HepG2 tox -1%, RORgamma inh 13µM*, TGFb inhibitor -10%, VP16 counter inconclusive and ATXN viability inactive.
Screening CC(C)(C)c1ccc(Cn2c(Cc3ccccc3)nc3ccccc32)cc1 returned ATXN2 expr inh inconclusive, HepG2 tox 16µM*, TGFb inhibitor 14µM* and ATXN viability inconclusive.
`Nc1c(-c2n[nH]c(=S)n2-c2ccc(Cl)cc2Cl)cnn1-c1ccccc1` gave ATXN2 expr inh 24%, HepG2 tox -51%, RORgamma inh 2.8µM*, TGFb inhibitor inconclusive, VP16 counter -19% and ATXN viability inactive.
COc1ccc(-c2[nH]ncc2CN2CCOc3c(cc(-c4cccc(OC)n4)cc3OC)C2)cc1 was read as ATXN viability inactive.
For O=C(NC(=S)N1CCCCC1)c1cccs1 the results were ATXN2 expr inh 11%, HepG2 tox 2%, RORgamma inh 0.79µM*, TGFb inhibitor -4%, VP16 counter 1.3µM* and ATXN viability inactive.
For COc1cc(/C=C2\SC(=S)N(C(Cc3ccccc3)C(=O)O)C2=O)ccc1O (configuration not stated) the results were HepG2 tox 1%, RORgamma inh 0%, TGFb inhibitor -8%, VP16 counter -21% and ATXN viability 13µM*.
Screening CCCC(=O)N1CCC1(C)C(=O)NS(=O)(=O)c1ccc(C(C)(C)C)cc1 (configuration not stated) returned ATXN2 expr inh -4%, HepG2 tox -15%, TGFb inhibitor 15% and ATXN viability inactive.
CCCCN(CC)C(=O)CCn1c(=O)c2cccn2c2cccnc21 was read as HepG2 tox -11% and TGFb inhibitor -21%.
For O=C(C[n+]1cc(Br)cc2ccccc21)c1ccc(O)c(O)c1 the results were HepG2 tox -29% and TGFb inhibitor -8%.
`CCCS(=O)(=O)NCc1c(C)ncc2c1CCN(C(=O)/C=C/c1ccccc1)C2` gave ATXN viability inactive.
`COC(=O)[C@@H]1CCCN1C(=O)c1cnn(-c2nccc(-c3cc(C)sc3C)n2)c1C1CC1` gave ATXN viability inactive.
`NC(=O)N/N=C1\CCS(=O)(=O)c2ccc(F)cc21` gave ATXN2 expr inh 12%, HepG2 tox 29%, RORgamma inh -17%, TGFb inhibitor 19%, VP16 counter -1% and ATXN viability inactive.
`CC(=O)Nc1ccc(S(=O)(=O)N2CC3(C)CC2CC(C)(C)C3)cc1` (configuration not stated) gave ATXN2 expr inh 3%, HepG2 tox 4%, RORgamma inh 4%, TGFb inhibitor 6%, VP16 counter -2% and ATXN viability inactive.
`CCCCN(CCCC)C(C(N)=O)c1ccc(OC)cc1` (configuration not stated) gave ATXN2 expr inh 7% and ATXN viability inactive.
For Nc1ccccc1C(=O)NNC(=O)C(=O)/C=C(\O)c1ccccc1 the results were ATXN2 expr inh 23%, HepG2 tox -52%, RORgamma inh 11µM*, TGFb inhibitor inconclusive, VP16 counter inconclusive and ATXN viability inactive.
`CC1CCN(C(=O)c2[nH]cnc2C(=O)NCC(=O)OC(C)(C)C)CC1` gave ATXN2 expr inh 8%, HepG2 tox -23%, RORgamma inh -15%, TGFb inhibitor -4%, VP16 counter -6% and ATXN viability inactive.
`CCN(CC)C(=O)c1sc2c(c1C)c(=O)n(CCc1ccccc1)c(=O)n2Cc1ccc(C)cc1` gave ATXN2 expr inh inconclusive, HepG2 tox -33%, TGFb inhibitor inconclusive and ATXN viability inconclusive.
Screening CC(NC(=O)c1ccc(F)cc1)c1nc2ccccc2n1Cc1ccccc1F (configuration not stated) returned ATXN2 expr inh -16%, HepG2 tox -3%, RORgamma inh 18µM*, TGFb inhibitor -9%, VP16 counter -4% and ATXN viability inactive.
CC1CCCN(C(=S)Nc2ccc(S(=O)(=O)N3CCCCC3)cc2)C1 (configuration not stated) was read as ATXN2 expr inh 16%, HepG2 tox -2%, RORgamma inh inconclusive, TGFb inhibitor 0%, VP16 counter -11% and ATXN viability inactive.
`CN(C)CCCNC(=O)C[C@H]1C[C@H](C(=O)N2CCCCC2)[C@@]2(C)c3[nH]c4cc(-c5ccco5)ccc4c3CCN2C1=O` gave ATXN2 expr inh -21%, HepG2 tox -86%, TGFb inhibitor inconclusive and ATXN viability inconclusive.
For O=C(Cc1c[nH]c2ccccc12)N/N=C/c1ccccc1O the results were HepG2 tox -22%, RORgamma inh 2.2µM*, TGFb inhibitor inconclusive, VP16 counter 10µM* and ATXN viability inconclusive.
Screening COc1ccc(CNCCC(c2ccc(C)cc2)c2ccco2)cc1 (configuration not stated) returned HepG2 tox -93%.
`Cc1ccccc1-n1c(C)cc(/C=N/NC(=O)c2ccncc2)c1C` gave ATXN2 expr inh 34%, HepG2 tox -32%, RORgamma inh 2.8µM*, TGFb inhibitor -25%, VP16 counter 10µM* and ATXN viability inactive.
CC(C)c1ccc(NC(=S)N2CCN(S(=O)(=O)c3ccccc3)CC2)cc1 was read as ATXN2 expr inh -13%, HepG2 tox -7%, RORgamma inh 11µM*, TGFb inhibitor inconclusive, VP16 counter inconclusive and ATXN viability inactive.
For CC(NC(=S)NC1CCCCC1)C(c1cccs1)N1CCOCC1 (configuration not stated) the results were ATXN2 expr inh 5%, HepG2 tox -11%, RORgamma inh 8.9µM*, TGFb inhibitor -26%, VP16 counter inconclusive and ATXN viability inactive.
For CC1(C)OCC(CSC2=C(SCC3COC(C)(C)O3)C(=O)c3ncccc3C2=O)O1 (configuration not stated) the results were RORgamma inh 11µM* and VP16 counter 16µM*.
`O=C(NC(=O)c1ccccc1O)c1ccc(C(F)(F)F)cc1` gave ATXN2 expr inh inconclusive, HepG2 tox -26%, RORgamma inh inconclusive, TGFb inhibitor 1%, VP16 counter 8.9µM* and ATXN viability inactive.
